# High-throughput results from PubChem BioAssay.
# The list is not random: actives were taken first. Their share in the collection is about 7.8%.
# Hedgehog inh: Sonic Hedgehog pathway inhibition; Shh-LIGHT2 Gli-luciferase reporter, 30 h; inhibition, % (test concentration not listed); actives 2.1% (n = 22,000); AID 2313;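 active = mean inhibition across valid replicates above about 65%, limit read from the data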;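 also: pathway switched on by Shh-conditioned medium diluted 1 in 25 in low serum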
# MITF inh: inhibitors of MITF | TRPM1 promoter luciferase, luminescence, 24 h | inhibition, % (no concentration beside the values) | actives 0.28% (n = 37,000) | AID 2240; in the data active = inhibition above about 85%;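 also: human melanocyte line stably carrying TRPM1 promoter luciferase reporter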
# NOMO-1 viab: STK33 inhibitor candidate reducing NOMO-1 cell viability. inhibition, % (no concentration beside the values). NOMO-1 AML viability, CellTiter-Glo luminescence, 72 h. actives 7.5% (n = 37,000). AID 2330; in the data active = inhibition above about 80%
# * = called active by the depositor; ? = inconclusive; nt = no result shown.
SMILES,Hedgehog inh,MITF inh,NOMO-1 viab
CCOC(=O)c1c(NC(=O)C2C(C)(C)C2(C)C)sc2c1CCC2,-3,10,15
CC(=O)OC1CCC2(C)C(CC[C@@H]3[C@@H]2CCC2(C)C(C4=CC(=O)OC4)CCC32O)C1 (stereo partly drawn),-5,11,109*
C/C=C1/C[C@@H](C)[C@](O)(CO)C(=O)OCC2=CCN3CC[C@@H](OC1=O)[C@@H]23,20,7,11
COc1ccc(CCNCc2cc(Cl)cc(Cl)c2OC)cc1OC,nt,7,15
CCC1CN2CCC3(C(=O)Nc4cccc(O)c43)C2CC1/C(=C/OC)C(=O)OC (stereo not drawn),-13,6,6
N#CC(O[C@@H]1O[C@H](CO[C@@H]2O[C@H](CO)[C@@H](O)[C@H](O)[C@H]2O)[C@@H](O)[C@H](O)[C@H]1O)c1ccccc1 (stereo partly drawn),33,3,35
CN1Cc2c(ccc3c2OCO3)[C@@H]2[C@H]1c1cc3c(cc1C[C@@H]2O)OCO3,-8,23,138*
O=c1c2ccccc2nc(C(F)(F)F)n1-c1ccccc1,-3,1,4
N[C@H](CO)Cc1ccccc1,0,-9,-3
COc1cc([C@@H]2c3cc4c(cc3[C@H](OC(C)=O)[C@H]3COC(=O)[C@@H]23)OCO4)cc(OC)c1OC,8,37,108*
C[C@]12CC[C@H](O)C[C@H]1CC[C@@H]1[C@@H]2CC[C@]2(C)[C@@H](C3=CC(=O)OC3)CC[C@]12O,-20,40,120*
CN1CCc2nc3sc(C(=O)C(C)(C)C)c(N)c3cc2C1,?,41,122*
COc1cc2c(cc1OC)C13CCN(C)CC4=CCOC5CC(=O)N2C1C5C4CC3=O (stereo not drawn),20,4,23
C[C@H]1O[C@@H](O[C@H]2CC[C@]3(CO)C4CC[C@]5(C)[C@@H](C6=CC(=O)OC6)CC[C@]5(O)C4CC[C@H]3C2)[C@H](O)[C@H](O)[C@@H]1O (stereo partly drawn),-21,nt,nt
O=C1C=C2C=C[C@@H]3CC2(O1)[C@H]1CCCCN31,51,8,65
COc1cc2c(cc1O)CCNC2C (stereo not drawn),1,-14,-1
Cc1ccc(-n2c(CNCc3cccnc3)nc3ccccc3c2=O)cc1,nt,-16,14
COC(=O)CC1(CC(=O)OC)C(=O)N(C)C(=O)N(C)C1=O,nt,-7,-9
COCc1cc(OC(=O)N(C)C)nc2c1c(C)nn2C,nt,-34,-16
CN(C)C(=O)Oc1ccnc(SCc2c(F)cccc2Cl)n1,9,-25,68
CC(CCc1ccc(O)cc1)O[C@@H]1O[C@H](CO[C@H]2OC[C@](O)(CO)[C@H]2O)[C@@H](O)[C@H](O)[C@H]1O (stereo partly drawn),-5,-5,-1
CC[C@@H](C)C(=O)O[C@H]1[C@H](O)[C@H]2[C@@H](CN3C[C@@H](C)CC[C@H]3[C@@]2(C)O)C2C[C@]34O[C@@]5(O)[C@@H](OC(=O)[C@](C)(O)CC)CC[C@@]3(C)[C@@H]5[C@@H](OC(C)=O)[C@@H](OC(C)=O)[C@H]4[C@@]21O (stereo partly drawn),9,4,15
O=[N+]([O-])c1ccc(O)c([N+](=O)[O-])c1,50,105*,-23
COc1cc(O)c(C(=O)O)c(-c2cc(O)c(O)cc2C)c1,11,6,37
COCc1cc(OC(=O)N(C)C)nc(-c2ccncc2)n1,nt,-21,22
CCC[C@H]1C[C@H]2OC(=O)c3c(cc(OC)c(OC)c3O)[C@H]2O1,-25,43,14
C=CC/C=C\C/C=C\CCCCCCCc1cc(O)cc(O)c1,28,6,109*
